BaF3 parental: parental Ba/F3 cell viability inhibition, counter-screen for JAK2V617F inhibitor project, murine pro-B, CellTiter-Glo luminescence | CellTiter-Glo ATP luminescence | inhibition, % at 5.6 µM | 1.1% of 220,000 active;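 active = inhibition above a per-campaign cutoff, the mean inhibition of all tested compounds plus 3 SD, cut at about 27% in these data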;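 also: 0% = DMSO wells and 100% = JAK Inhibitor I control wells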
aSyn UTR inh: MLPCN primary screen, SNCA 5' untranslated region; inhibition, % (tested at 7.5 µM); AID 1813, 2009; alpha-synuclein 5'UTR reporter, inhibitor activity; 0.82% of 300,000 active; in the data active = inhibition above about 60%;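 also: H4 neuroglioblastoma cells stably carrying SNCA 5'UTR luciferase fusion; 0% = DMSO wells and 100% = positive control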
IEC-6 tox: cytotoxicity in IEC-6 intestinal epithelial cells, primary screen, cytotoxicity control for KLF5 inhibitor project, cell-based, luminescence | IEC-6 cytotoxicity, luminescence viability | inhibition, % at 5 µM | 0.78% of 290,000 active | AID 1825, 2009;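 also: 0% = plate median of test compound wells and 100% = cytotoxic reference compound wells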
KLF5 inh: KLF5 expression inhibitors, primary screen, DLD-1 cells, luminescence; AID 1700, 2009; inhibition, % at 5 µM; 0.23% of 290,000 active; DLD-1 KLF5 promoter-luciferase reporter;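 active = inhibition above a per-plate limit of that plate's mean compound inhibition plus 3 SD, cut at about 60% in these data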;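 also: 0% = DMSO wells and 100% = LY294002 at 200 µM; higher means less KLF5 promoter-driven luciferase light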
Ba/F3 V617F tox: reduced viability of JAK2V617F-dependent Ba/F3 cells, primary screen, JAK2V617F inhibitor project, cell-based, Ba/F3 EpoR-JAK2V617F, luminescence; ATP luminescence; AID 1446, 2008; inhibition, % at 5.6 µM; 1.1% of 220,000 active;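 active = inhibition above the campaign mean plus 3 SD over all tested compounds, cut at about 24% in these data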;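 also: cytokine-independent growth of Ba/F3 cells driven by EpoR plus mutant JAK2; 0% = DMSO-treated cells and 100% = JAK inhibitor I control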
APP transl inh: inhibitors of APP translation via 5'UTR reporter, primary screen, APP 5'UTR luciferase, SH-SY5Y cells. SH-SY5Y APP 5'UTR-luciferase reporter, luminescence. inhibition, % at 2 µM. 0.82% of 190,000 active;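 active = inhibition above a set limit, derived from the sample mean plus 3 SD, cut at about 45% in these data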
IEC-6 cytotox cf: cytotoxic compounds in IEC-6 epithelial cells, confirmation, cytotoxicity control, cell-based, luminescence; shares compounds with IEC-6 tox; IEC-6 rat intestinal epithelial viability; inhibition, % at 5 µM; 63% of 1,900 active; AID 1907, 2009;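 also: 0% = vehicle and 100% = reference cytotoxic drug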
An asterisk follows results filed as active; x = no result given. An excerpt weighted towards active compounds, which were near 2.2% of everything screened. Rule as the data show it, unless noted: active = inhibition above about 22%; inactive = the rest.

SMILES	BaF3 parental	aSyn UTR inh	IEC-6 tox	KLF5 inh	Ba/F3 V617F tox	APP transl inh	IEC-6 cytotox cf
COc1cc(OC)cc(C(=O)NCC(=O)OCC(=O)/C=C2/N(C)c3ccccc3C2(C)C)c1	4	11	-2	-10	-1	12	x
O=C(Nc1ccc2ccccc2c1)c1cnccn1	8	-129	1	-196	3	-157	x
COc1ccc(-c2noc(N3CCC(C(=O)NCCCN4CCCC(C)C4)CC3)n2)cc1 (centres undefined)	x	-23	3	-22	x	x	x
Cc1cc(C(=O)NNc2ccc(F)cc2F)no1	-1	-2	32*	21	0	x	-8
O=C(NCCS(=O)(=O)N1CCN(c2ccccc2F)CC1)c1cccs1	x	-4	x	x	x	x	x
CC1CCC(NC(=O)CCNC(=O)c2ccc(Br)cc2)CC1 (centres undefined)	x	-71	x	x	x	x	x
CCCCOc1ccccc1C(=O)NNC(=S)NC(=O)c1ccccc1[N+](=O)[O-]	x	16	25*	15	x	x	7
CCNC(=S)N=Nc1c(O)n(Cc2ccc(Cl)cc2)c2ccccc12	2	-25	-4	-17	-1	0	x
CCCCCN=Cc1c(C)[nH]n(-c2nc3ccccc3s2)c1=O	46*	62*	45*	-39	48*	-55	51*
O=C(NNC(=O)c1ccc(O)cc1O)c1ccc(-c2ccccc2)cc1	x	-5	24*	-5	x	x	1
CC(C)(C)NC(=S)N/N=C/c1cccnc1	2	-3	12	11	3	x	x
CCN(Cc1ccccc1)S(=O)(=O)c1ccc(S(=O)(=O)N(Cc2ccccn2)Cc2ccco2)cc1	1	15	0	-13	-4	8	x
CCC1=Nc2cc(C(=O)NCCN3CCOCC3)ccc2Sc2ccccc21	x	3	-1	-23	x	x	x
CC(C)c1nnc(NC(=O)c2nc(S(=O)(=O)Cc3ccc(F)cc3)ncc2Cl)s1	x	-43	19	2	x	x	x
COc1ccc(N(CC(=O)NC2CCCCC2)C(=O)CCC(=O)Nc2nc(C)cs2)cc1OC	x	2	0	-14	x	x	x
O=C(CSc1nc2ccccc2n1-c1ccccc1)Nc1ncc(Cl)cc1Cl	1	52	64*	27	2	3	39*
S=c1nc(NCCc2ccccc2Cl)c2ccccc2[nH]1	x	-114	24*	-155	x	x	14
CCOC(=O)C1CCN(S(=O)(=O)c2c(Cl)ccc3nonc23)CC1	x	-309	100*	60	x	x	41*
COc1cc2ncnc(NCc3ccc(F)cc3)c2cc1OC	x	19	25*	6	x	x	32*
CCc1ccc2c(c1)C1(C(=O)N2)N2CCCC2C(C(=O)c2ccc3ccccc3c2)C12C(=O)Nc1ccccc12 (centres undefined)	4	-127	-9	1	-3	-19	x
O=C(Nc1nc2ccc(S(=O)(=O)N3CCCC3)cc2s1)C1CCCCC1	79*	72*	70*	36	82*	77*	56*
CC(Oc1ccccc1)C(=O)N=C1SC2CS(=O)(=O)CC2N1Cc1ccccc1 (centres undefined)	x	-1	-4	-5	x	x	x
COc1ccccc1OC(C)C(=O)Nc1ccc(S(=O)(=O)N2CCN(C)CC2)cc1 (centres undefined)	x	21	-2	-10	x	x	x
CCN(CC(=O)NCc1ccc(F)cc1)C(=O)/C=C/c1ccc(OC)c(S(=O)(=O)NC(C)C)c1	x	63*	73*	48	x	x	50*
CCC(C)(C)NC(=O)CN(C(=O)C(=O)Nc1ccc2c(c1)OCCO2)C1CC1	x	-9	3	-24	x	x	x
SMILES	BaF3 parental	aSyn UTR inh	IEC-6 tox	KLF5 inh	Ba/F3 V617F tox	APP transl inh	IEC-6 cytotox cf
CC(=O)N1CCN(c2ccc(NC(=O)c3ccc([N+](=O)[O-])o3)cc2Cl)CC1	x	49	101*	30	x	x	48*
COc1cc(C(=O)Nc2ccc3c(c2)ncn3C)cc(OC)c1OC	x	25	55*	50	x	x	34*
CCOc1ccc(NC(=O)Cn2c(=O)n(CCCC(=O)NC3CCN(Cc4ccccc4)CC3)c(=O)c3ccccc32)cc1	x	7	-7	-5	x	x	x
CCOc1cc(/C=C2\CN(C)C/C(=C\c3ccc(O)c(OCC)c3)C2=O)ccc1O	x	96*	88*	33	x	x	38*
COc1ccc(Nc2nc(N)c(C(=O)c3ccc(OC)cc3)s2)cc1	x	18	66*	41	x	x	50*
CCOC(=O)c1sc(N)c(C(=O)Nc2ccccc2OC)c1C	36*	30	38*	12	40*	47*	46*
CSc1cccc(NS(=O)(=O)c2ccc3c(c2)CCN3C(C)=O)c1	x	-4	33*	42	x	x	19
COc1cc(/C=N/NC(=O)CC#N)cc(Br)c1O	0	-4	37*	9	-4	-6	-6
CCc1nnc(N/N=C/c2c(F)cccc2Cl)n1N	x	-1	1	-17	x	x	x
Cc1ccc(S(=O)(=O)N2c3ccccc3OCC2c2ccccc2)cc1 (centres undefined)	6	-2	2	-18	-2	-14	x
COc1cc(Nc2c3c(nc4ccccc24)CCC3)cc(OC)c1OC	x	29	85*	54	x	x	58*
O=C1C2CC=CCC2C(=O)N1Cc1nnc(-c2ccccc2Br)o1 (centres undefined)	0	-25	6	-24	0	x	x
CC(=O)Nc1ccc(/C(C)=N/NC(=O)c2ccc(F)cc2)cc1	6	-40	-1	-26	0	2	x
COc1cc2ncnc(NCc3ccccc3F)c2cc1OC	x	5	28*	0	x	x	33*
CCN(c1ccccc1)S(=O)(=O)c1ccc(Oc2ccc(-n3ccnc3)cc2)nc1	20	103*	30*	-7	11	2	29*
COc1ccc(CC(=O)OCC(=O)N2CCCc3ccccc32)cc1OC	x	17	x	x	x	x	x
N#C/C(=N\Nc1cccc([N+](=O)[O-])c1)C(=O)c1ccc(Br)cc1	2	49	5	-10	0	7	x
CC1=NN(c2ccccc2)C(=O)/C1=C\C=C\c1ccccc1	1	-127	2	-38	-3	x	x
Cc1ccc(C)c(C(=O)COC(=O)CN2C(=O)C3C4C=CC(C4)C3C2=O)c1 (centres undefined)	x	5	-2	-26	x	x	x
O=[N+]([O-])c1cc(Cl)cc2c1nc(NCCO)c1ccccc12	8	-207	25*	21	-1	x	26*
Cc1cccc(CS(=O)(=O)c2ncc(Cl)c(C(=O)Nc3nnc(C(C)C)s3)n2)c1	x	-98	60*	25	x	x	14

Screening data: PubChem BioAssay, several laboratories
